Screening results as filed in PubChem.
Integrin act MD: qHTS for Activators of Integrin-Mediated Alleviation for Muscular Dystrophy | Potency, µM (top dose mostly 38.3 µM), inactives show at the top dose activation, hits mostly activators | hit rate 0.064% among 350,000 | alpha7betagal myoblasts, beta-gal FDG fluorescence, 48 h;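 also: potency is read from the fitted curve at half-maximal effect; 100% = response of the positive control SU9516; nearly all actives have a fitted effect of over 60% in size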
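Alpha7betagal+/- myoblasts (passage 13) were plated 16-24 hr, then exposed to compounds (1:260 dilution of DMSO stock) for 48 hours at 37C. After MPER lysis, β-galactosidase reporter activity was read as FDG fluorescence (ex 480/em 540) after 30 minutes.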
TSG101-PTAP inh: qHTS Assay for Iinhibitors of HIV-1 Budding by Blocking the Interaction of PTAP/TSG101; Tumor susceptibility gene 101 protein (Homo sapiens), Q99816; Fluorescence polarization, FITC-PTAP peptide / Tsg101 binding; Potency, µM (titrated, usually from 115 µM), for the others: at the highest dose activity change, negative = inhibition, actives largely listed as inhibitors; 340,000 tested, under 10 active; active = well fitted inhibition curve with a large enough effect in the main read-out, with a control signal flat, not every such curve was filed as active; inconclusive = small, poorly fitted or top-dose-only effect, or effect the other way, or a change in a side signal; inactive = no such curve, though single readings can be large or run the other way; also: potency is read from the fitted curve at half-maximal effect; % of control where 0% means no effect
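Compounds were pin-transferred onto Tsg101 binding domain (10 uM final) in HEPES pH 7.5 buffer, then FITC-PTAP peptide was added at 50 nM final. After 20 min at RT, polarization reported peptide displacement across a qHTS concentration series.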
TCR act: Activators of T cell receptors: qHTS campaign. Potency, µM (top dose mostly 9.22 µM), inactives show at the highest dose activation of IL-2 secretion, usual class: activators. 330,000 tested, under 10 active. primary human leukocytes, anti-CD3, IL-2 HTRF, 48 h; also: % of control where 0% means no effect
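IL-2 produced over 48 hr by a-CD3 bead-stimulated primary human leukocytes exposed to compounds was detected with a homogeneous time-resolved FRET immunoassay, 665nm acceptor signal after 320nm excitation.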
TSHR antagonist: Antagonists of the Thyroid Stimulating Hormone Receptor: HTS campaign | TSHR-expressing cells, TSH-stimulated cAMP HTRF, 2 h; hits give low values | activity change, negative = inhibition, % at 11.5 µM | hit rate 0.2% among 330,000 | AID 504810, 2011;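 active = activity change below a set negative limit, meaning inhibition stronger than a set level, cut at about -70% in these data; inconclusive = activity change between two set negative limits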; also: % is scaled to controls: 0 for no effect and ±100 for the full control effect
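TSHR-expressing cells were treated with compounds, then stimulated with TSH at EC80 (4nM final) for 2 hours at 37 deg C. Cellular cAMP was measured by HTRF competition between lysate cAMP and cAMP-d2 for a cryptate-labelled anti-cAMP antibody.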
CBFb-RUNX1 inh: qHTS Assay for Compounds Blocking the Interaction Between CBF-beta and RUNX1 for the Treatment of Acute Myeloid Leukemia. Potency, µM (doses to about 59.8 µM), for the others: top-dose activity, negative = inhibition, usual class: inhibitors. 230,000 tested, under 10 active. AlphaScreen CBFb-His/RUNX1-biotin binding, biochemical. Runt-related transcription factor 1 (Homo sapiens) + Core-binding factor subunit beta …; also: % of control where 0% means no effect
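Read-out: AlphaScreen. Format: His-CBF-beta with biotinylated RUNX1 (30 nM each) preincubated 20 min, compound 15 min, Ni-chelate plus streptavidin beads 90 min; room temperature throughout.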
MBNL1-CUG inh: qHTS Assay for Inhibitors of MBNL1-poly(CUG) RNA binding. TR-FRET MBNL1-His/biotin-(CUG)12 binding, 665/545 ratio. hit rate 0.036% among 280,000. Muscleblind-like protein 1 (Homo sapiens), Q9NR56. Potency, µM (series often up to 57.5 µM), without a hit: at the highest dose activity change, negative = inhibition, most hits filed as inhibitors. AID 2675, 2010; active = well fitted inhibition curve with a large enough effect in the signal ratio, with a control signal flat, not every such curve was filed as active; inconclusive = small, poorly fitted or top-dose-only effect, or effect the other way, or a change in a side signal; inactive = no such curve, though single readings can be large or run the other way; the % refers to the signal ratio; also: potency is read from the fitted curve at half-maximal effect; % is scaled to controls: 0 for no effect and ±100 for the full control effect
Target sequence (Q9NR56 whole entry, looked up): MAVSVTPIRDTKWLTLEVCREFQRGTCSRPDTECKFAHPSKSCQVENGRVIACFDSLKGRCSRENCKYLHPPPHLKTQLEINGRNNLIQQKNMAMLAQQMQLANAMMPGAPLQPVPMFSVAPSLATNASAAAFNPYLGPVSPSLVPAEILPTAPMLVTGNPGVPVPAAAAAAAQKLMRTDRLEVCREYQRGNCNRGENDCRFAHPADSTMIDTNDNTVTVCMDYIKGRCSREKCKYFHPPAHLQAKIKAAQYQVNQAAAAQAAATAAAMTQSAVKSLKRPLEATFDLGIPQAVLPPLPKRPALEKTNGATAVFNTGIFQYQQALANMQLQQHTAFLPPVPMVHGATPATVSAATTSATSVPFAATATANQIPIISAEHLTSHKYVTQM
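MBNL1-His + Biotin-(CUG)12, cpd titration 92 nM–58 uM; Tb anti-His Ab 0.055 ng/ul, SA-XL665 5 nM (final); 60 min RT; ratiometric 665/545 nm, Ex 340 nm; normalized to buffer and full-complex controls.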
MBNL1 TRFRET: qHTS Assay for Inhibitors of MBNL1-poly(CUG) RNA binding: Initial hit validation from the primary screen. shares compounds with MBNL1-CUG inh. TR-FRET MBNL1-His / biotin-(CUG)12 binding, 60 min. Potency, µM (series often up to 57.6 µM), without a hit: at the highest dose activity change, negative = inhibition, hits mostly inhibitors. hit rate 50% among 140. AID 493199, 2011
MBNL1-CUG Alpha: qHTS Assay for Inhibitors of MBNL1-poly(CUG) RNA binding: Initial hit validation in AlphaScreen assay for MBNL1-(CUG)12 binding; Potency, µM (series often up to 57.7 µM), inactives show at the highest dose activity, negative = inhibition, most hits filed as inhibitors; AlphaScreen MBNL1-His / biotin-(CUG)12 binding; hit rate 30% among 140; shares compounds with MBNL1-CUG inh
Menin-MLL HTRF: qHTS Assay for Inhibitors of MBNL1-poly(CUG) RNA binding: Counterscreen HTRF assay; hit rate 20% among 120; Potency, µM (highest dose often 57.6 µM), for the others: at the top dose activity, negative = inhibition, actives largely listed as inhibitors; shares compounds with MBNL1-CUG inh; His-Menin/biotin-MLL peptide TR-FRET counterscreen
Active calls of the source: *; ? = inconclusive; . = no result shown; [ ] = another dose, or the depositor's remark. Sampled rows, rich in hits. Any-hit rate of the full collection: about 0.26%. Unless noted, calls follow the shape of the dose curve; as a rule, active = well fitted curve in the direction sought with a large enough effect; inconclusive = small, poorly fitted or top-dose-only effect, or another doubt; inactive = no such curve, though single readings can be large; an effect the other way counts as inactive or inconclusive.

SMILES | Integrin act MD | TSG101-PTAP inh | TCR act | TSHR antagonist | CBFb-RUNX1 inh | MBNL1-CUG inh | MBNL1 TRFRET | MBNL1-CUG Alpha | Menin-MLL HTRF
Cc1ccc(NC2=CC(=O)CC(C)(C)C2)cc1Cl | 15% | -1% | -3% | 2 | . | -6% | . | . | .
CCCN1C[C@H](CSC)C[C@@H]2c3cccc4[nH]cc(c34)C[C@H]21 | . | 2% | -2% | -27 | -1% | ? | ? | -42% | .
Cc1cccc(C)c1Nc1ncnc(N)c1[N+](=O)[O-] | -11% | 0% | 4%[46.1 µM] | 4 | -1% | 15% | . | . | .
CCOc1ccc2[nH]c(=O)c(C(c3nnnn3Cc3ccco3)N3CCN(C)CC3)cc2c1 (stereo unspecified) | -13% | -1% | -2% | 15 | . | ? | -6% | -10% | 4%
O=C(Nc1ccc(Br)cc1)Nn1cnnc1 | -6% | -6% | 15% | -16 | . | 32µM* | 41µM* | 13% | ?
O=C1c2ccccc2C(=O)C12OC2c1cccc2ccccc12 (stereo unspecified) | 0% | -2% | -1%[46.1 µM] | 0 | 5% | 25µM* | -22% | ? | 7%
CC1=C(C(N)=O)C(c2cccnc2)n2nc(SCc3ccccc3Cl)nc2N1 (stereo unspecified) | 25% | -4% | -5%[46.1 µM] | -12 | 18% | 25µM* | 2% | -4% | 0%
COC(=O)C1CSC(C)(C)C(=O)N1 (stereo unspecified) | 5% | -4% | 3% | -1 | 19% | -5% | . | . | .
Cn1nccc1NC(=O)Nc1ccc(Cl)cc1 | 6% | -2% | 3% | 8 | 3% | 40µM* | 10µM* | 0% | ?
NC(=NCc1ccc2c(c1)OCO2)NC(=O)c1ccccc1 | 3% | 1% | -3% | 4 | 5% | . | 13µM* | 13µM* | 4%
COc1cc2c(C#N)c(N3CCCCC3)nc(N)c2c(N)n1 | 8% | -3% | -1% | -16 | 5% | 5% | 9% | 13% | 2%
